Results on 21 molecules are retold here after PubChem BioAssay (NCATS).

Values joined by “and” are separate entries in the source; they are usually repeats but may differ in a detail not shown here. Equal values may be shown once. A number with no mark means an inactive call. Inconclusive results are not listed. Active and inactive are the calls of the source. Unless noted, calls follow the shape of the dose curve; as a rule, active = well fitted curve in the direction sought with a large enough effect; inconclusive = small, poorly fitted or top-dose-only effect, or another doubt; inactive = no such curve, though single readings can be large; an effect the other way counts as inactive or inconclusive.

The test system of assay [1] is JEG-3. Description: Primary qHTS to identify gynecologic anti-cancer compounds using libraries of approved drugs and bioactive compounds (AID 1345084). Also: nearly all actives have a fitted effect of over 55% in size. Also: potency is read from the fitted curve at half-maximal effect. To be noted: Gynecologic cancer cell panel viability, ATPlite luminescence, 48 h; series mostly up to 57.5 µM. The method, boiled down: (§1)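 Cytotoxicity screen measuring ATP content by luciferase luminescence. Each compound is applied at five concentrations for 48 h at 37 C with 5% CO2.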
In general terms: qHTS replaces the single test concentration by a dilution series.

In assay [2] the test system is PA-1. The description is as above. As to conditions: Gynecologic cancer cell panel viability, ATPlite luminescence, 48 h; series mostly up to 57.5 µM. An outline of the steps: as §1
(Cellular ATP, detected with luciferase, serves as a proxy for viable cell number.)

Assay [3] concerns SKOV3. Described as above. As to conditions: Gynecologic cancer cell panel viability, ATPlite luminescence, 48 h; series mostly up to 57.5 µM. The method, boiled down: as §1
Assay [4] has as its system Tov-21-G. The assay is described as above. To be noted: Gynecologic cancer cell panel viability, ATPlite luminescence, 48 h; series mostly up to 57.5 µM. An outline of the steps: as §1
Assay [5] deals with Tov112D. The assay is described as above. To be noted: Gynecologic cancer cell panel viability, ATPlite luminescence, 48 h; series mostly up to 57.5 µM. An outline of the steps:
as §1

Assay [6] deals with OV90. The assay is described as above. To be noted: Gynecologic cancer cell panel viability, ATPlite luminescence, 48 h; series mostly up to 57.5 µM. An outline of the steps: as §1
Assay [7] can be described thus: Drug repurposing screens with cells derived from glioblastoma tumor samples (AID 1345199). Also: nearly all actives have a fitted effect of over 40% in size. Also: potency is read from the fitted curve at half-maximal effect. As to activity, negative = cell killing: % is scaled to controls: 0 for no effect and ±100 for the full control effect. To be noted: GBM patient neurospheres viability, ATP luminescence, 48 h. The method, boiled down:
(§2)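 Primary testing used CD133+ neurospheres from four GBM patients, seven concentrations, 48 h exposure and ATP-based viability; confirmation added three slower-growing patient lines.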

In assay [8] the test system is astro. Described as above. To be noted: viability, ATP luminescence, 48 h; series mostly up to 45.9 µM. The method, boiled down:
as §2

Assay [9] addresses Nuclear receptor subfamily 1 group I member 2 (Rattus norvegicus) (UniProt Q9R1A7). Description: qHTS assay for small molecule activators of the rat pregnane X receptor (rPXR) signaling pathway (AID 651751; call rule not given here; also: 0% is about no effect). To be noted: rPXR reporter cells, luciferase (One-Glo), 24 h.
Assay [10] in a line: qHTS assay for small molecule activators of the human pregnane X receptor (PXR) signaling pathway (AID 720659; call rule not given here; also: 0% is about no effect).
The mark [11] stands for this setting: at 20 µM (top of the series), tumour line C.
Setting [12] is: at 45.9 µM (top of the series), tumour line B.
Setting [13] is: at 45.9 µM (top of the series), tumour line D.
The mark [14] stands for this setting: at 46.1 µM (top of the series), tumour line C.
The mark [15] stands for this setting: at 46 µM (top of the series), tumour line A.
The mark [16] stands for this setting: at 21.2 µM (top of the series), tumour line B.
Where [17] appears, read: at 21.2 µM (top of the series), tumour line D.

Chain of Nuclear receptor subfamily 1 group I member 2 (Rattus norvegicus) (Q9R1A7 whole entry, looked up): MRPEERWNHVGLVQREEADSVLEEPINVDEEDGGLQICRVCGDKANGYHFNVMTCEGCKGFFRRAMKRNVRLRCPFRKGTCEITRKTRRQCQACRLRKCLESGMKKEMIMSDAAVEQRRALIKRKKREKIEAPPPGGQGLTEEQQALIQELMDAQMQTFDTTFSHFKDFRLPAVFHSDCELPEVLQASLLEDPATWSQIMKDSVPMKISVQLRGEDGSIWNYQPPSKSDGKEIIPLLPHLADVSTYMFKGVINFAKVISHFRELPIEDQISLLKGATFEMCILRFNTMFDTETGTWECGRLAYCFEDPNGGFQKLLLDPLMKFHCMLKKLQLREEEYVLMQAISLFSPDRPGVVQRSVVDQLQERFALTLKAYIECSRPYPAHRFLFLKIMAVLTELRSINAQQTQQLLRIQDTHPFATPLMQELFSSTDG

For the molecule `O=C(Nc1ccc(Oc2ccc(Cl)cc2)c(Cl)c1)c1cc(I)cc(I)c1O`, the Potency entry in [1], in [2], in assay [3], in assay [4] and in assay [5] was “inactive” each time.

Regarding `CCCCOc1ccc(C(=O)CCN2CCCCC2)cc1`, the Potency entry in assay [1], in [6], in assay [2], in [4], in [5] and in [8] was “inactive” in each case. Also, the activity, negative = cell killing in assay [7] (setting [11]) is -2.49%. For the same molecule, in [7] (tumour line A), the Potency was 4.47 µM (active).

As for `CCCCCCCCCCCCCCCCCC(=O)OCC(O)CO` (centres undefined), the Potency result in assay [1], in [6], in assay [3], in assay [4], in [5] and in assay [8] was “inactive” in each case. In addition, the values for the activity, negative = cell killing in assay [7] (setting [12]), in assay [7] (setting [13]) and in [7] (setting [14]) were -5.26%, -15.3% and 1%, respectively.

For the molecule `COc1cc(-c2ccc(=O)[nH]n2)ccc1OC(F)F`, the Potency entry in assay [1], in [6], in assay [3], in [4] and in [5] was “inactive” each time. Also, the activity, negative = cell killing is -9.45% in assay [7] (setting [12]), -28.9% in [7] (setting [13]) and -14.1% in assay [7] (setting [14]).

As for `Cc1c(C)n(Cc2ccccc2)c2ccc(C(=O)OCCN(C)C)cc12`, the Potency result in [1], in [6], in assay [4] and in assay [5] was “inactive” in each case. In addition, the activity, negative = cell killing in assay [7] (setting [14]) was -16.7%. The Potency in [7] (tumour line A) is 11.2 µM (active); in assay [7] (tumour line D) it was 10 µM (active).

In the case of `O=C1OCCN1/N=C/c1ccc([N+](=O)[O-])o1`, the Potency entry in assay [1], in assay [6], in assay [3], in assay [4], in [5] and in [8] was “inactive” each time. Further, the activity, negative = cell killing is 4.9% in assay [7] (setting [12]), -7.13% in [7] (setting [13]), -29.3% in assay [7] (setting [15]) and 4.37% in assay [7] (setting [14]).

Regarding `Cc1c(N(C)CS(=O)(=O)O)c(=O)n(-c2ccccc2)n1C`, the Potency entry in assay [1], in [6], in [3] and in [8] was “inactive” in each case. In addition, the activity, negative = cell killing in assay [7] (setting [11]) was -2.96%; in [7] (setting [16]) it was -9.28%; in assay [7] (setting [17]), -9.47%; in assay [7] (at 21.3 µM (top of the series), tumour line A) it was -23.9%.

Take `CCCN1CCCC[C@H]1C(=O)Nc1c(C)cccc1C`: the Potency result in [1], in assay [6], in [2], in assay [4], in assay [5] and in [8] was “inactive” in each case. For the same molecule, the activity, negative = cell killing in assay [7] (setting [12]) is -11.5%; in assay [7] (setting [13]), -25.5%; in assay [7] (setting [14]), -6.18%. For the same molecule, the Potency in assay [7] (tumour line A) is 35.5 µM (active).

Turning to `CC(=O)[C@H]1CC[C@H]2[C@@H]3C[C@H](C)C4=CC(=O)CC[C@]4(C)[C@H]3[C@@H](O)C[C@]12C`, the Potency entry in [1], in assay [6], in assay [3], in [4], in [5] and in assay [8] was “inactive” in each case. Also, the activity, negative = cell killing in assay [7] (setting [11]) is 12.3%; in assay [7] (setting [16]) it was -24.6%.

`Cc1ccccc1C(=O)Nc1ccc(C(=O)N2CCCC(N(C)C)c3ccccc32)cc1` (centres undefined): the Potency result in assay [1] and in assay [6] was “inactive” each time. In assay [5], the Potency was 8.91 µM (active).

Turning to `CCN(CC)CCOc1ccc(C(O)(Cc2ccc(Cl)cc2)c2ccc(C)cc2)cc1` (centres undefined), the Potency result in assay [1] was “inactive”. Further, the Potency in assay [6] was 17.8 µM (active); in [8] it was 22.4 µM (active).

For `O=C1c2ccccc2C(=O)C1c1ccccc1`, the Potency entry in assay [1], in assay [6], in assay [2], in [4], in assay [5] and in [8] was “inactive” throughout. For the same molecule, the activity, negative = cell killing in assay [7] (setting [11]) was 22.2%; in assay [7] (setting [16]), -2.67%; in assay [7] (setting [17]) it was -10.9%.

For the molecule `CC(C)(C)CC(C)(C)c1ccc(O)c(Cc2ccc(Cl)cc2Cl)c1`, the Potency entry in assay [1], in assay [6], in assay [2], in assay [4] and in assay [5] was “inactive” each time. Moreover, the Potency in [8] was 22.4 µM (active).

Take `CC(C)COC(=O)c1ccc(N)cc1`: the Potency entry in assay [1], in assay [6], in [2], in assay [4], in assay [5] and in [8] was “inactive” in each case. The activity, negative = cell killing in assay [7] (setting [12]) is -9.56%; in assay [7] (setting [13]), -18.7%; in [7] (setting [14]) it was -7.77%.

On to `CCCCC1=NC2(CCCC2)C(=O)N1Cc1ccc(-c2ccccc2-c2nn[nH]n2)cc1`, for which the Potency result in assay [1], in assay [6], in assay [2], in assay [4], in assay [5] and in assay [8] was “inactive” in each case. For the same molecule, the activity, negative = cell killing in assay [7] (setting [12]) is -9.67%; in [7] (setting [13]), -0.133%; in assay [7] (setting [15]), -12.9%; in assay [7] (setting [14]), 8.98%.

On to `COc1cccc2c1C(=O)c1c(O)c3c(c(O)c1C2=O)C[C@@](O)(C(=O)CO)C[C@@H]3O[C@H]1C[C@H](N)[C@H](O)[C@H](C)O1`, for which the Potency is 2.82 µM (active) in assay [1], 4.47 µM (active) in [6], 2.82 µM (active) in assay [3] and 0.891 µM (active) in [5]. The activity, negative = cell killing in [7] (setting [12]) is -6.08%; in assay [7] (setting [13]), -1.75%; in assay [7] (setting [15]) it was -30.7%; in assay [7] (setting [14]), -4.46%. Further, the max response in [9] was 0.888% and 0.44%. Further, in [10], the outcome was inactive.

With `C=CCc1ccc(O)c(OC)c1`, the Potency entry in assay [1], in assay [6], in assay [2], in assay [4], in [5] and in assay [8] was “inactive” in each case. In addition, the activity, negative = cell killing in [7] (setting [12]) is -13.4%; in [7] (setting [13]), 1.72%; in assay [7] (setting [15]) it was -22.5%; in assay [7] (setting [14]), 5.7%. The max response in assay [9] was -0.084% and 3.11%. In addition, the molecule was called inactive in assay [10].

`CO/N=C1\CN(c2nc3c(cc2F)c(=O)c(C(=O)O)cn3C2CC2)CC1CN` (centres undefined): the Potency entry in assay [1], in assay [6], in [3], in assay [4], in assay [5] and in assay [8] was “inactive” throughout. Besides, the activity, negative = cell killing in [7] (setting [12]) was -0.703%; in [7] (setting [13]) it was -7.84%; in assay [7] (setting [14]) it was 13.8%.

With `O=C(CCCN1CCC(O)(c2ccc(Br)cc2)CC1)c1ccc(F)cc1`, the Potency result in [1], in assay [3], in assay [4], in [5] and in assay [8] was “inactive” in each case. In addition, the activity, negative = cell killing in assay [7] (setting [11]) was 5.41%. The figures for the Potency in assay [7] (tumour line A) and in [7] (tumour line D) were 3.55 µM (active) and 8.91 µM (active), respectively.

On to `CC(C)(C)CC(C)(C)c1ccc(OCCOCC[N+](C)(C)Cc2ccccc2)cc1`, for which the Potency result in assay [1] and in assay [5] was “inactive” throughout. Besides, the Potency in [2] is 14.1 µM (active); in [3] it was 12.6 µM (active); in [8], 20 µM (active).

Turning to `C/C=C(/C(=C/C)c1ccc(O)cc1)c1ccc(O)cc1`, the Potency entry in assay [1], in [2], in [4] and in assay [5] was “inactive” in each case. In addition, the activity, negative = cell killing was -5.62% in [7] (setting [11]), -8.12% in assay [7] (setting [16]) and -22.4% in [7] (setting [17]).
